Drawing on PubChem BioAssay, this text covers activation, outcome and potentiation for 15 compounds.

Structures are written as SMILES. For part of these data: Results with a measured potency or affinity are listed apart. The source made the active and inactive calls.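 Rule for the calls, unless noted: active = calcium signal ratio cut to more than 3 SD under the fully stimulated control mean yet still positive, in both repeats and the primary screen; inactive = the rest.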

For test [1], the system named is TRPC4 beta (transient receptor potential cation channel C4), mouse. Put plainly: activators of mouse TRPC4 channel, confirmation, cell-based, Fluo4 calcium, HEK293 TRPC4beta/mu-opioid, duplicates, 10 µM (AID 2426;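 active = fluorescence ratio normalized to control raised more than 50% in primary screen plus both repeat runs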;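 for activation: percent rise of integrated ratio over buffer wells lacking compound which define 0%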). Particulars: Fluo4 calcium fluorescence, at 10 µM; stronger effect = higher value.
The subject of test [2] is transient receptor potential cation channel C4 beta (TRPC4), mouse. As to the kind of experiment: activators of mouse TRPC4 channel, confirmation, cell-based, second round, Fluo4, HEK293 TRPC4beta/mu-opioid, 1 µM (AID 2461;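 active = primary screen active and over 50% activation in each of two duplicate runs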;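 for activation: 0% = wells without test compound as baseline of integrated fluorescence ratio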). Conditions: Fluo4 calcium fluorescence, at 1 µM; stronger effect = higher value.
Test [3] deals with TRPC4 (transient receptor potential cation channel C4 beta), mouse. As to the kind of experiment: positive allosteric modulators of mouse TRPC4, confirmation, cell-based, second round, Fluo-4, HEK293 TRPC4beta/mu-opioid, 1 µM (AID 2554;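 active = primary screen hit whose fluorescence ratio, in both repeats, exceeds the weak agonist control mean by 3 SD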). Particulars: DAMGO EC20, Fluo-4 calcium flux, at 1 µM; stronger effect = higher value. Background: A change in cytosolic calcium serves as a functional read-out for many receptors and channels.

For test [4], the system named is TRPC4 beta (transient receptor potential cation channel C4), mouse. As to the kind of experiment: positive allosteric modulators of mouse TRPC4, confirmation, cell-based, Fluo-4, HEK293 TRPC4beta/mu-opioid (AID 2555;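 active = primary screen hit whose calcium fluorescence ratio, in both repeats, exceeds the weak agonist control mean by 3 SD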). Particulars: DAMGO EC20, Fluo-4 calcium flux, at 10 µM; stronger effect = higher value.
The target of test [5] is Short transient receptor potential channel 4 (Mus musculus) (UniProt Q9QUQ5). Put plainly: inhibitors of mouse TRPC4 channel, confirmation, cell-based, Fluo4, HEK293 TRPC4beta/mu-opioid (AID 2636;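 active = calcium signal cut by more than 3 SD below the full-agonist control yet still positive, in both repeats and the earlier primary screen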). Particulars: DAMGO, Fluo4 calcium flux, at 10 µM; stronger effect = higher value.
The target is the same in test [6]. As to the kind of experiment: inhibitors of mouse TRPC4 channel, confirmation, cell-based, second round, Fluo4, HEK293 TRPC4beta/mu-opioid, 1 µM (AID 2637). Conditions: Fluo4 calcium flux, DAMGO, at 1 µM; stronger effect = higher value.
Test [7] shares this target. Put plainly: TRPC4 positive allosteric modulators, dose response, cell-based, HEK293 TRPC4/mu-opioid, Fluo-4 calcium, EC20 DAMGO (AID 434941;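 active = earlier screen potentiator hit that boosts the TRPC4 ion channel at some dose, with a dose response; inactive = no potentiation, no dose response, or not a prior hit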;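 note: calcium entry triggered by an EC20 dose of DAMGO at the co-expressed mu-opioid receptor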).
The target is the same in test [8]. Put plainly: mouse TRPC4 channel inhibitors, dose response, cell-based, HEK293 TRPC4/mu-opioid, Fluo-4 calcium (AID 434942;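 active = primary screen inhibitor hit that blocks the TRPC4 channel at some tested dose, yielding a dose curve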).
The target of test [9] is Short transient receptor potential channel 6 (Mus musculus) (UniProt Q61143). Put plainly: inhibition of mouse TRPC6 channel, confirmation, selectivity assay for TRPC4 inhibitor project, cell-based, HEK293, membrane potential dye, duplicate (AID 434948;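 active = active in primary screen and both duplicates, each dropping signal beyond three positive-control SD with fluorescence still positive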). Conditions: HEK293 TRPC6, membrane potential dye fluorescence, at 10 µM, stimulated with maximal-effect acetylcholine; stronger effect = higher value.

The target is the same in test [10]. Put plainly: activation of mouse TRPC6 channel, confirmation, selectivity assay for TRPC4 activator project, cell-based, HEK293, membrane potential dye, duplicate (AID 434950;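 active = membrane potential signal rise above negative control mean plus 3 SD in both duplicates, also active in the earlier TRPC4 screen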;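 for activation: 0% = buffer only wells and 100% = acetylcholine maximal-effect wells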). Conditions: HEK293 TRPC6, membrane potential fluorescence, at 10 µM; stronger effect = higher value.
Test [11] shares this target. As to the kind of experiment: TRPC6 potentiation by TRPC4 potentiator hits, confirmation, selectivity assay for TRPC4 potentiator project, HEK293 cells, membrane potential dye, duplicate (AID 434952;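 active = compound raising the membrane signal above positive-control mean plus 3 SD in both repeats, and a primary screen hit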). Particulars: HEK293 TRPC6, membrane potential dye fluorescence, at 10 µM, maximal acetylcholine added after compound; stronger effect = higher value.
The target of test [12] is Short transient receptor potential channel 4 (Mus musculus) (UniProt Q9QUQ5). As to the kind of experiment: calcium flux activators in TRPC4/5HT1a cells, counter-screen for TRPC4 activator project, cell-based, second counter screen, HEK293 TRPC4/5HT1a, Fluo-4 (AID 434977;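 active = calcium signal rise above buffer-control mean plus 5 SD in both duplicates, and also a hit in the primary screen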;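 for activation: plate controls were assay buffer for no effect and maximal serotonin response for full effect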). Conditions: Fluo-4 calcium flux, at 10 µM; stronger effect = higher value.
A short description of test [13]: calcium flux inhibitors in TRPC4/5HT1a cells, confirmation, counter-screen for TRPC4 inhibitor project, cell-based, second counter screen, HEK293 TRPC4/5HT1a, Fluo-4 (AID 434978;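 active = primary screen active whose calcium signal fell more than 3 SD beyond the full-serotonin control mean in both duplicate plates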;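 note: serotonin given first at submaximal then at maximal dose after compound preincubation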). Particulars: Fluo-4 calcium flux, at 10 µM, serotonin added to trigger calcium flux; stronger effect = higher value.
The test system of test [14] is TRPC4 (mouse), co-expressed with 5HT1a in HEK293. Put plainly: calcium flux potentiators in TRPC4/5HT1a cells, confirmation, counter-screen for TRPC4 potentiator project, cell-based, second counter screen, HEK293 TRPC4/5HT1a, Fluo-4 (AID 434979;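 active = signal rise over 3 SD above mean of control wells given weak agonist, in both repeats and first screen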). Particulars: Fluo-4 calcium flux, at 10 µM, serotonin added at its EC20 dose; stronger effect = higher value.
Test [15] can be described thus: calcium flux activation in mu-opioid HEK293 cells, confirmation, counter-screen for TRPC4 activator project, cell-based, HEK293 mu-opioid receptor line (AID 449723;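 active = hit in primary screen, with calcium signal over 5 SD above buffer well mean in both duplicates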;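 note: counter screen cells carry the mu-opioid receptor alone and lack TRPC4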). Conditions: Fluo-4 calcium fluorescence, at 10 µM; stronger effect = higher value.
Test [16] in a line: calcium flux enhancement in mu-opioid HEK293 cells, confirmation, counter-screen for TRPC4 allosteric potentiator project, cell-based, HEK293 mu-opioid receptor line (AID 449724;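 active = calcium signal rise more than 3 SD above the low-dose agonist control mean, in both duplicate plates and the primary screen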;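 note: HEK293 cells carrying mu-opioid receptor only with no TRPC4 channel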). Particulars: Fluo-4 calcium flux, at 10 µM, compound added before EC20 DAMGO stimulus; stronger effect = higher value.

Sequence of Short transient receptor potential channel 6 (Mus musculus) (Q61143 whole entry, looked up): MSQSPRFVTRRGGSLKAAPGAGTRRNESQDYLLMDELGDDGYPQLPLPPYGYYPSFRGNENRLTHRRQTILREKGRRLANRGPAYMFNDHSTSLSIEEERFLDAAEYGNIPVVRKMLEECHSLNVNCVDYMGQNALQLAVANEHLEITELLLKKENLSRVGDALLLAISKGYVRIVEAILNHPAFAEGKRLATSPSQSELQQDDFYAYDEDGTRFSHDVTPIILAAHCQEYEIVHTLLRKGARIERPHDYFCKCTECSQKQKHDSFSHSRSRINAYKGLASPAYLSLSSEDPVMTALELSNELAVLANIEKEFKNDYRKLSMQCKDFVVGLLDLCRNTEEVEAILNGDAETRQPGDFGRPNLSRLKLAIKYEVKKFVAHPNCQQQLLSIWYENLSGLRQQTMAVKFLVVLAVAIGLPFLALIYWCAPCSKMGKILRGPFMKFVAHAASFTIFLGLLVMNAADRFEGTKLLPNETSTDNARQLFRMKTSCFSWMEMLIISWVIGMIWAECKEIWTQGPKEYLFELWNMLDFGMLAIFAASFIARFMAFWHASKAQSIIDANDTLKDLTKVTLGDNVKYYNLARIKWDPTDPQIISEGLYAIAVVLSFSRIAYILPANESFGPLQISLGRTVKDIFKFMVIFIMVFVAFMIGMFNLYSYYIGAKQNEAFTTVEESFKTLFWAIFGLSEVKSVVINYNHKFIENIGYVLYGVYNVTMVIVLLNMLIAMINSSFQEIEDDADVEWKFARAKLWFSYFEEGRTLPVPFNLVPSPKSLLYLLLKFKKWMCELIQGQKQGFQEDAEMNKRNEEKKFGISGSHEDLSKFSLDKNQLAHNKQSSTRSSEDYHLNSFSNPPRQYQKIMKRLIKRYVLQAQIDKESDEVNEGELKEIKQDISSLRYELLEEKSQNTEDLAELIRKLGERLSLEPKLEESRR
Sequence of Short transient receptor potential channel 4 (Mus musculus) (Q9QUQ5 whole entry, looked up): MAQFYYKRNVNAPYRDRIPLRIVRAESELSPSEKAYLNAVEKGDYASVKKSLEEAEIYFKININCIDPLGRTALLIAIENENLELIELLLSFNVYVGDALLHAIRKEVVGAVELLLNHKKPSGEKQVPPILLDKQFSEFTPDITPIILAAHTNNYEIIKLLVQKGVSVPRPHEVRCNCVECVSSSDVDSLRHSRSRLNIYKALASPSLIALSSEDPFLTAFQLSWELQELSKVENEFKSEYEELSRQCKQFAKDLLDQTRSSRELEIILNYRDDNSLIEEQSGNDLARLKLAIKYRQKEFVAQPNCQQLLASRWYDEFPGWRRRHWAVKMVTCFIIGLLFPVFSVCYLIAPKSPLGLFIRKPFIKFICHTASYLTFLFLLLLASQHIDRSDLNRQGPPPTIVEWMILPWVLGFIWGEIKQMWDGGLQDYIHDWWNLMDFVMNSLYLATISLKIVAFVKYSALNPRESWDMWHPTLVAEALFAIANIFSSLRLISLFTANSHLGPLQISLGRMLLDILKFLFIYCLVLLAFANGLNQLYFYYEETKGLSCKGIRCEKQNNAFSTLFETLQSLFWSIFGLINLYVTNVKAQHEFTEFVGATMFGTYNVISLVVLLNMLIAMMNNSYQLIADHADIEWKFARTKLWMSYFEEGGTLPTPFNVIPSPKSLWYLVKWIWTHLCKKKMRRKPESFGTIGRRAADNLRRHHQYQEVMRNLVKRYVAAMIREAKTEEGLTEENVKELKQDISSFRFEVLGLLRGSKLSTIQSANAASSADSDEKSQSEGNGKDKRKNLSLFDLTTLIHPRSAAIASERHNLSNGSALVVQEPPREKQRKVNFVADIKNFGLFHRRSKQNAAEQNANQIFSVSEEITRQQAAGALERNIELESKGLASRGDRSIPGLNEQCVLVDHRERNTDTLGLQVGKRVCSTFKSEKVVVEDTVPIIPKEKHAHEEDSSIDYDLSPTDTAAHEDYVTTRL

Take `Cc1ccccc1N1CC(O)(c2ccccc2)[N+]2=C1SCC2` (stereo not given): the activation in test [1] was 73% (active); in [10], 39% (active). Moreover, the result in test [2], in test [3], in test [4], in test [5], in test [6] and in test [7] was inactive. Moreover, the result in [8], in [9], in [11], in [12], in test [13] and in test [14] was inactive. Further, the outcome in test [15] and in test [16] was inactive.

For the compound `OCC1(CCc2ccccc2)CCN(Cc2cccn2-c2cccnc2)CC1`, the activation is 56% (active) in [1] and 55% (active) in test [10]. In addition, the result in [2], in [3], in [4], in test [5], in test [6] and in test [7] was inactive. Moreover, the result in test [8], in test [9], in test [11], in test [12], in test [13] and in test [14] was inactive. Also, the result in test [15] and in test [16] was inactive.

With `CN1CCN(Cc2nc3c(c(=O)[nH]c(=O)n3C)n2Cc2c(F)cccc2Cl)CC1`, the activation in test [1] was 135% (active); in [2] it was 80% (active); in [10] it was 30% (active); in test [12], 17.9% (active). The potentiation is 11% (active) in [3] and 36.3% (active) in test [14]. Also, the outcome in test [4], in test [5], in test [6], in [7], in [8] and in test [9] was inactive. Also, the outcome in test [11], in test [13], in [15] and in [16] was inactive.

As to `Cc1ccc(Cn2c(SCCN3CCCCC3)nc3c2c(=O)n(C)c(=O)n3C)cc1`, the activation was 114% (active) in test [1] and 8.42% (active) in test [12]. The outcome in test [2], in [5], in [6], in [7], in test [8] and in [9] was inactive. The result in test [10], in test [11], in test [13], in [15] and in test [16] was inactive. The potentiation in test [3] was 8% (active); in test [4], 13% (active); in [14], 81% (active).

As for `CN(CCc1ccccn1)C(=S)Nc1cccc(S(=O)(=O)N(C)C)c1`, the activation is 111% (active) in [1] and 53.6% (active) in test [12]. Also, the outcome in test [2], in [3], in test [4], in [5], in test [6] and in [7] was inactive. Further, the result in test [8], in [9], in test [10], in test [11], in test [13] and in test [14] was inactive. In addition, the result in [15] and in [16] was inactive.

Consider `CCCCN(CC)CCNc1c(N2CCN(C(=O)OCC)CC2)c(=O)c1=O`, for which the values for the activation in test [1] and in test [10] were 155% (active) and 30.5% (active), respectively. Besides, the outcome in test [2], in test [3], in test [4], in test [5], in test [6] and in [7] was inactive. Further, the result in test [8], in test [9], in test [11], in test [12], in test [13] and in [14] was inactive. Also, the result in test [15] and in test [16] was inactive.

On to `CC(Nc1nc(N2CCNCC2)nc2ccccc12)c1ccccc1` (stereo not given), for which the result in [1], in test [2], in test [3], in [4], in [5] and in test [6] was inactive. Further, the outcome in test [7], in test [8], in [9], in test [10], in test [11] and in [13] was inactive. Also, the outcome in test [14], in [15] and in test [16] was inactive. Besides, in test [12], the activation is 16.7% (active).

With `Cc1ccc(CNC(=O)C2CCCN(Cc3cnn(-c4ccccc4)c3-n3cccc3)C2)cc1` (stereo not given), the activation in [1] is 81% (active); in test [10] it was 46% (active). For the same compound, the outcome in [2], in [3], in test [4], in test [5], in [6] and in test [7] was inactive. Also, the result in test [8], in test [9], in test [11], in test [12], in test [13] and in [14] was inactive. The outcome in [15] and in test [16] was inactive.

As to `CC1CC(C)CN(CCCNC(=O)c2ccc3c(c2)N(Cc2ccccc2)C(=O)c2ccccc2S3=O)C1` (stereo not given), the activation was 106% (active) in test [1], 54% (active) in test [2] and 23.8% (active) in test [12]. The result in test [3], in test [4], in [5], in test [6], in test [7] and in [8] was inactive. The result in [9], in test [10], in test [11], in test [13], in test [14] and in [15] was inactive. For the same compound, the outcome in test [16] was inactive.

With `Cc1ccc(-n2cc(CNC(C)c3cnn(C)c3)c(-c3ccc(F)cc3)n2)cc1` (stereo not given), the activation in test [1] is 232% (active); in test [2], 103% (active); in test [10], 33% (active); in test [12], 5.72% (active). Besides, the result in [3], in [4], in [5], in test [6], in test [7] and in test [8] was inactive. The call in [9], in test [11], in test [13], in test [14], in [15] and in test [16] was inactive.

Consider `COC(=O)c1ccc(N2CCN(C)CC2)c(NC(=O)c2ccc(Br)o2)c1`, for which the activation in [1] was 148% (active); in [12], 13.3% (active). Further, the result in test [2], in test [3], in test [4], in test [5], in test [6] and in test [7] was inactive. Besides, the result in test [8], in [9], in test [10], in test [11], in [13] and in [14] was inactive. In addition, the outcome in [15] and in [16] was inactive.

`Cn1c(N2CCN(C(=O)Nc3ccc(F)cc3)CC2)nc2ccccc21`: the activation is 51% (active) in test [1] and 22.1% (active) in test [12]. For the same compound, the result in [2], in test [3], in test [4], in test [5], in [6] and in test [7] was inactive. Besides, the outcome in test [8], in test [9], in [10], in [11], in test [13] and in [14] was inactive. For the same compound, the result in test [15] and in [16] was inactive.

Regarding `Cc1ccc(S(=O)(=O)/N=C2/NC(=O)/C(=C\c3cc(Br)cc(Br)c3O)S2)cc1`, the result in [1], in [2], in test [3], in test [5], in test [6] and in [7] was inactive. The result in test [8], in test [9], in test [11] and in test [13] was inactive. In addition, the potentiation was 35% (active) in test [4] and 9.14% (active) in test [14]. In addition, the activation in test [10] is 447% (active); in test [12], 45.6% (active); in [15] it was 60.8% (active); in test [16] it was 600% (active).

On to `Cc1csc2c(N3CCN(C(=O)Nc4ccc(Cl)c(Cl)c4)CC3)ncnc12`, for which the activation was 115% (active) in test [1] and 40.3% (active) in test [12]. Moreover, the outcome in [2], in test [3], in test [4], in [5], in test [6] and in [7] was inactive. In addition, the outcome in test [8], in test [9], in [10], in [11], in test [13] and in test [14] was inactive. Also, the result in [15] and in [16] was inactive.

As to `Cc1ccccc1C(=O)NNC(=S)NC(=O)COc1ccccc1`, the activation in [1] was 180% (active); in [12], 127% (active); in test [15], 43.2% (active). Moreover, the outcome in test [2], in [3], in test [4], in test [5], in test [6] and in [7] was inactive. In addition, the outcome in test [8], in test [9], in test [10], in [11], in test [13] and in test [14] was inactive. Further, the result in test [16] was inactive.
